Data reported in PubChem BioAssay (NCI).
Several values for one entry are separate records, joined by “and”; a condition that tells them apart may be missing. Equal values may be shown once. About 83,000 compounds went through this panel and 20% of them were active in at least one assay; those are over-represented in the sample as a whole.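 Negative percent growth values reflect cell death: -40 means 40% of the cells present at the start died, and -100 means all died.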 Values without a mark were called inactive. Activity calls are given as the source filed them. How the source made its calls: active means growth percent below 10; inactive means the rest.

How the values were obtained:
Test in all cases: NCI-60 one-dose screen, 48 h (100 = growth as untreated, 0 = no growth, -100 = all killed)
[1] = test system: T-47D breast; conditions: 10 µM unless noted
[2] = test system: BT-549 breast; conditions: 10 µM unless noted
[3] = test system: MDA-MB-435 melanoma; conditions: 10 µM unless noted
[4] = test system: SW-620 colon; conditions: 10 µM unless noted
[5] = test system: MCF7 breast; conditions: 10 µM
[6] = test system: HCT-116 colon; conditions: 10 µM unless noted
[7] = test system: HCC-2998 colon; conditions: 10 µM unless noted
[8] = test system: KM12 colon; conditions: 10 µM unless noted

Row | Structure (SMILES) | growth [1] | growth [2] | growth [3] | growth [4] | growth [5] | growth [6] | growth [7] | growth [8]
1 | CCC(=O)Sc1ccccc1C(=O)Nc1ccc(Cl)cc1 | 45.1% | 10.2% | 25.9% | 17.5% | 19% | 25.8% | 85.7% | 64.9%
2 | c1ccc2c(c1)Nc1cc3ccccc3cc1N2 | 24.9% | 33% | -16.7% (active) | 18.8% | 2.88% (active) | 26.4% | 36.8% | 44.2%
3 | COc1ccc2nc3cc(Cl)ccc3c(NCCNc3c4ccc(Cl)cc4nc4ccc(OC)cc34)c2c1 | -64.4% (active) | -76.6% (active) | -78.9% (active) | -50.4% (active) | -70% (active) | -83.3% (active) |  | -71.8% (active)
4 | O=C(/C=C/C=C/c1ccccc1)c1ccco1 | 67.5% | 113% | 92.8% | 62.4% | 26.1% | 36.3% | 114% | 86.8%
5 | CCN(CC)CC(C)(C)C(=O)/C=C/c1ccc(Cl)c(Cl)c1 | -11.3% (active) | 16.4% | 1.76% (active) | -39.5% (active) | -13.8% (active) | -60.6% (active) |  | -4.49% (active)
6 | CCOC(=O)/C(=C\c1ccc(-c2ccccc2)cc1)C(C)=O | 105% | 98.8% | 98.9% | 101% | 93.3% | 103% |  | 104%
7 | CCN(CC)CCOc1ccc(-c2nc3cc(Cl)ccc3s2)cc1 | 22% | 68% | -51.1% (active) | -52.9% (active) | 9.23% (active) | -69.3% (active) |  | -99.2% (active)
8 | CCCCCCCCCCCCCCCCN(CC)CC | 2.05% (active) | -36.8% (active) | -80.8% (active) | -69.1% (active) | -68.6% (active) | -52.5% (active) |  | -57% (active)
9 | O=C(O)c1ccc2c3c(ncnc13)-c1ccccc1C2=O | 101% | 33.8% | -60% (active) | 87.7% | 50.9% | 91.2% | -58.5% (active) | 46.5%
10 | Cn1c2c(c3ccccc31)CCN1C[C@@H]3CCCC[C@H]3C[C@@H]21 | 32.9% | 22.5% | -53.4% (active) |  | 13.9% | -10.1% (active) | -4.34% (active) | -32.3% (active)
11 | O=C(O)C1C2CC3C(OC(=O)C31)C2Br (stereo not drawn) | 98.7% and 96% | 99.4% and 93.2% | 109% and 95.4% |  | 88.7% and 93.8% | 94.1% and 101% | 88.8% and 96.8% | 108% and 106%
12 | CNc1ccc(N)cc1 | 119% | 87.6% | 96.2% |  | 96.3% | 107% | 100% | 107%
13 | CC(C)(C)c1ccc(O)c(C2CCCCC2)c1 | 108% | 127% | 117% |  | 101% | 95% |  | 91.1%
14 | CCC(CCCN(CC)CCc1ccccc1)OC(=O)c1cc(OC)c(OC)c(OC)c1 (stereo not drawn) | 77.8% | 99.6% | 100% |  | 85.9% | 75.3% |  | 96.6%
15 | CC(=O)ON=C1C=CC(=C(C#N)c2ccccc2)C=C1 | 42.3% | 50.7% |  | 6.41% (active) | 15.5% | -13.1% (active) | 88.3% | -48.2% (active)
16 | C1=C(c2ccccc2)C(c2ccc(OCCN3CCCCC3)cc2)Oc2ccccc21 (stereo not drawn) | 26.1% | 72.9% | 18.7% |  | 6.42% (active) | 46.6% | 34.1% | 46.4%

Row | Structure (SMILES) | growth [1] | growth [2] | growth [3] | growth [4] | growth [5] | growth [6] | growth [7] | growth [8]
17 | CNc1ccc2c(c1)c1ccccc1n2C | 91.3% | 106% | 115% |  | 97.5% | 107% | 99.4% | 104%
18 | CN(Cc1cnc2nc(N)nc(N)c2n1)c1ccc(C(=O)NC(CCC(=O)O)C(=O)O)cc1 (stereo not drawn) | 67.6% | 48.4% | 30.6% |  | 24.3% | 20.6% | 27.7% | 32.4%
19 | COC(=O)c1nc(=S)[nH]c(C(=O)OC)c1C(=O)c1ccc2ccccc2c1 | 86.5% | 131% | 104% |  | 94.4% | 107% |  | 107%
20 | NC(=S)N/N=C\c1nccc2c(C(F)(F)C(F)(F)C(F)(F)F)cccc12 | 4.05% (active) | 41.4% | 23.4% |  | 11.5% | 17.4% | 13.3% | 14.2%
21 | Nc1nc(N)c2c(ccc3c2ccn3Cc2cccc([N+](=O)[O-])c2)n1 | -67% (active) | -91.4% (active) | -93.4% (active) |  | -79.2% (active) | -84.9% (active) | -86% (active) | -92.3% (active)
22 | COC(=O)[C@@]12OC[C@]34[C@H]([C@@H](O)[C@@H]1O)[C@@]1(C)[C@H](O)C(=O)C=C(C)[C@@H]1C[C@H]3OC(=O)C(OC(C)=O)[C@@H]24 (stereo partly drawn) | -20.5% (active) | -53.1% (active) |  | -38.2% (active) | -19.2% (active) | -54.1% (active) | -75.8% (active) | -57.8% (active)
23 | O=C1c2ccccc2C(=O)c2sc(Nc3cccc(Cl)c3)nc21 | 16% | 61.5% |  | -54.6% (active) | -59% (active) | -29.9% (active) | -34.3% (active) | 24.6%
24 | CN=C(N)N/N=C(\C)c1ccc2c(c1)Cc1cc(/C(C)=N/NC(N)=NC)ccc1-2 | -26% (active) | 49.6% |  | -14.8% (active) | -38.3% (active) | -23.5% (active) | -78.7% (active) | -20.3% (active)
25 | CCC1OC(OC)C=CC1=O (stereo not drawn) | 95.1% | 88.8% |  | 100% | 89.9% | 96.5% | 122% | 99.7%
26 | CC1OC2CC(=O)OC2C2=C1C(=O)c1c(O)cccc1C2=O (stereo not drawn) | -30.1% (active) | -98.5% (active) |  | -76.4% (active) | -45.2% (active) | -97.8% (active) | -97.4% (active) | 24.7%
27 | CC(C)c1ccc2nc3ccc(C(=O)NCCN4CCN(c5ccccc5)CC4)cn3c(=O)c2c1 | 28.5% | 51.3% | 58.7% |  | 58.8% | 53.6% | 75.9% | 67.2%
28 | Oc1c(Cl)cc(Cl)c2cccnc12 | 52.4% and 43.4% | 53.1% and 40.3% |  | 54.9% and 57.5% | 50.8% and 29.1% | 40.6% and 25.6% | 74.6% and 69.2% | 54.2% and 52.3%
29 | CCOc1ccc(-c2nc3ccc(-c4nc5ccc(N6CCN(C)CC6)cc5[nH]4)cc3[nH]2)cc1 | -69.4% (active) | -96.6% (active) | -96% (active) |  | -90.3% (active) | -77.6% (active) |  | -100% (active)
30 | N#CSCc1c(Cl)cccc1Cl | 79.9% | 88.4% | 29.6% |  | 33.3% | 4.1% (active) | 70% | 48.1%
31 | CC(=Nc1ccc(N(C)C)cc1)c1ccccc1 | 39.6% | 58.3% | 54.4% |  | 20.8% | 50% |  | 42.6%
32 | O=C1C2=C(Nc3cc([N+](=O)[O-])ccc3N2)OC1c1c2ccccc2cc2ccccc12 (stereo not drawn) | 47.4% | 23.3% |  | 21.8% | 22.3% | 15.5% | 72.6% | 16.7%
